# Results reported in PubChem BioAssay (NCI).
# About 83,000 compounds went through this panel and 20% of them were active in at least one assay; those are over-represented in the sample as a whole.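 For each line, cells grew in 96-well plates with the test compound present at a single concentration for 48 hours.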 Activity calls are given as the source filed them. The calls were made as follows: active = growth percent below 10; inactive = the rest.
# System: MDA-MB-435 melanoma
# Experiment: NCI-60 one-dose screen, 48 h (100 = growth as untreated, 0 = no growth, -100 = all killed)
# Conditions: 10 µM unless noted
row,Compound,growth
1,O=S(=O)(c1ccccc1)N1CCCN(c2nc(-c3ccccc3)nc3nc(-c4ccccc4)oc23)CC1,102% (inactive)
2,Cc1cc2oc(=O)cc(CP(=O)(O)O)c2cc1O,99.9% (inactive)
3,COC(=O)c1ccc2c(c1)c1c(C)c3ccncc3c(C)c1n2C,28.3% (inactive)
4,CCOC(=O)N1CCN(S(=O)(=O)c2oc(-c3ccc(Cl)cc3)nc2C#N)CC1,98.6% (inactive)
5,CC(CN)[C@@H]1CC[C@]2(CO)CC[C@]3(C)[C@H](CC[C@@H]4[C@@]5(C)CCC(N)C(C)(C)[C@@H]5CC[C@]43C)[C@@H]12 (stereo not given in full),-29.2% (active)
6,C=CC1(C)C(O[Si](C)(C)C(C)(C)C)CC2C3OC(=O)NC31c1cccc3c1[C@H](C(=O)N3C)C2(C)C (stereo not given in full),56.2% (inactive)
7,O=C1/C(=C/c2ccc(C(F)(F)F)cc2)COc2ccc(O)c(O)c21,-5.38% (active)
8,Cc1ccccc1CNc1c2ccccc2nc2ccccc12,23.9% (inactive)
9,CCCCC(=O)Nc1ncc(Cc2ccccc2Cl)s1,-31.8% (active)
10,C=CCn1c(SCC(=O)Nc2ccc(C(=O)/C=C/c3cc(OC)c(OC)c(OC)c3)cc2)nnc1-c1cc(-c2ccc(OC)cc2)nc2ccccc12,100% (inactive)
11,N#Cc1c(NC(=O)c2cccs2)[n+]([O-])c2ccc(Cl)cc2[n+]1[O-],89.2% (inactive)
12,CCOC(=O)c1c2c(n3c1NCC3)-c1ccccc1C2=O,90.8% (inactive)
13,COc1ccc(NC(=O)c2cccc(C3CCc4c(cc(OC)c(OC)c4OC)O3)c2)cc1 (stereo not given),-10.5% (active)
14,C[C@@H](CO)[C@@H]1CC[C@]2(C(=O)N3CCN(C)CC3)CC[C@]3(C)[C@H](CC[C@@H]4[C@@]5(C)CC[C@H](O)C(C)(C)[C@@H]5CC[C@]43C)[C@@H]12,75.8% (inactive)
15,COc1ccc(NC(=O)c2ccc(C(=O)Nc3ccc(OC)cc3OC)cc2)c(OC)c1,93.3% (inactive)
16,CCN(CC)CCCC(C)Nc1ccc2cc(OC)ccc2n1 (stereo not given),104% (inactive)
17,CCN(C(=O)N1CCN(c2cc3c(cc2F)c(=O)c(C(=O)O)cn3C2CC2)CC1)c1nc(-c2ccc(C)cc2)cs1,16.2% (inactive)
18,CCOC(=O)n1cc(-c2nonc2-c2cn(C)c3ccccc23)c2ccccc21,-8% (active)
19,O=C1c2cccnc2C(=O)c2c1c(C(=O)OCCCN1CCCCC1)c1ccccn21,-41.5% (active)
20,Cc1ccc(Nc2nc(-c3ccc(F)cc3)c(C#N)c(=O)n2C)cc1,74.7% (inactive)
21,COc1cc(/C=C2\C(=O)N(c3c(Cl)cccc3Cl)c3ccccc32)cc(OC)c1OCCCCCCn1c2ccccc2c(=O)c2ccccc21,103% (inactive)
22,CSCCC(NC(=O)c1ccccc1)C(=O)N/N=C1\S/C(=C/c2ccc(Cl)cc2)C(=O)N1C (stereo not given),86.2% (inactive)
23,CC1(C)CCC(S(=O)(=O)c2ccc3c(c2)/C(=N\O)c2cc(S(=O)(=O)N4CCN(c5ccc(F)cc5O)CC4)ccc2-3)CC1,-92.3% (active)
24,Cc1cscc(C)c1=S,104% (inactive)
25,O=C(O)C1CN(c2cccc(Cl)c2)N(c2cccc(Cl)c2)C1=O (stereo not given),94.2% (inactive)
26,CCNC(=O)Oc1ccc(/C(=C(/C)Cc2ccc(OC)cc2)c2ccc(OCCN3CCCC3)cc2)cc1,61.2% (inactive)
27,CC[C@H](C)[C@H](NC(=O)[C@H](CCCNC(=N)N)NC(=O)[C@H](Cc1c[nH]c2ccccc12)NC(=O)[C@@H](NC(=O)[C@H](CCCCN)NC(=O)[C@H](CCCCN)NC(=O)[C@@H](NC(=O)[C@@H](NC(=O)[C@@H](NC(=O)[C@H](CCCCN)NC(=O)[C@H](Cc1ccccc1)NC(=O)[C@H](CCCCN)NC(=O)[C@H](CCCCN)NC(=O)[C@H](Cc1ccccc1)NC(=O)[C@@H](NC(=O)[C@@H](N)CCCCN)[C@@H](C)CC)[C@@H](C)O)[C@@H](C)CC)[C@@H](C)CC)C(C)C)C(=O)N[C@@H](Cc1ccccc1)C(=O)NCC(=O)N[C@@H](CCCNC(=N)N)C(=O)N[C@@H](Cc1ccccc1)C(N)=O,-17% (active)
28,CC1O[C@@H]2C[C@@](O)([C@H]1O)n1c3ccccc3c3c4c(c5c6ccccc6n2c5c31)C(=O)NC4=O (stereo not given in full),43.1% (inactive)
29,Cc1nc2sc(C(=O)Nc3cccc(Cl)c3)c(N)c2cc1C(O)c1ccccc1 (stereo not given),5.16% (active)
30,CC(C(=O)O)n1c(O)c(C=Nc2cccnc2)sc1=S (stereo not given),100% (inactive)
